Sampled rows, rich in hits. Any-hit rate of the full collection: about 0.41%.
GAA glycogen mod: GAA glycogen-cleavage inhibition or activation. Potency, µM (series often up to 76.4 µM), usual class: inhibitors. AID 2100. actives 0.38% (n = 300,000). P10253. recombinant GAA, glycogen substrate, Amplex Red glucose oxidase fluorescence;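 further: the screen sought inhibitors and activators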
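Recombinant enzyme (4 nM final) with compounds titrated up to 77 uM and bovine liver glycogen (30 ug) in citrate pH 5.0, 0.01% Tween-20, 37 C 40 min. Released glucose detected by Amplex Red/glucose oxidase (Ex 573/Em 610); AC50 from Hill fits.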
GLA spleen mod: inhibits or activates alpha-galactosidase in human spleen homogenate. human spleen homogenate, 4MU-alpha-Gal fluorescence, 40 min. actives 0.008% (n = 240,000). Potency, µM (highest dose often 80 µM), usual class: inhibitors. P06280
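Inhibition or activation of alpha-galactosidase in human spleen homogenate is scored by 4-MU fluorescence after 40 min at 37C, pH 5.0, with 1 mM substrate. AC50s come from concentration-response fitted to the Hill equation.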
aGlu spleen mod: inhibits or activates alpha-glucosidase in human spleen homogenate; AID 2112; Potency, µM (series often up to 79.9 µM), most hits filed as inhibitors; P10253; actives 0.006% (n = 240,000); human spleen homogenate, 4-MU-alpha-glucoside fluorescence
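AC50 values come from Hill-equation fits of concentration-response data, normalized to no-enzyme and full-activity controls. Enzyme source: 1 ug human spleen homogenate; 1 mM fluorogenic 4-MU glucoside, pH 5.0 citrate buffer, 37 C, 40 min.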
GAA inhib: blocks human lysosomal alpha-glucosidase; purified human GAA, 4-MU-alpha-glucoside fluorescence; Potency, µM (series often up to 76.9 µM), usual class: inhibitors; actives 0.005% (n = 200,000); AID 1466
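Fluorogenic assay: 4 nM human alpha-glucosidase with 400 uM 4-methylumbelliferyl-alpha-D-pyranoside in 50 mM citrate/phosphate, 0.005% Tween-20, pH 5.0, 20 min at room temperature. Compounds tested up to 77 uM; AC50 from Hill fits.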
N370S GC: inhibitors or activators of N370S glucocerebrosidase for Gaucher disease; P04062; N370S GC spleen homogenate, 4MU-glucoside fluorescence; Potency, µM (titrated, usually from 59.4 µM), actives largely listed as inhibitors; actives 0.092% (n = 330,000); AID 2101
GLA inh pH 4.5: alpha-galactosidase A (human) inhibition, pH 4.5; P06280; purified enzyme, 4-MU-alpha-Gal fluorescence, pH 4.5; activity change, negative = inhibition, % at 105 µM; 230,000 tested, under 10 active; AID 1467
Target sequence (P06280 whole entry, looked up): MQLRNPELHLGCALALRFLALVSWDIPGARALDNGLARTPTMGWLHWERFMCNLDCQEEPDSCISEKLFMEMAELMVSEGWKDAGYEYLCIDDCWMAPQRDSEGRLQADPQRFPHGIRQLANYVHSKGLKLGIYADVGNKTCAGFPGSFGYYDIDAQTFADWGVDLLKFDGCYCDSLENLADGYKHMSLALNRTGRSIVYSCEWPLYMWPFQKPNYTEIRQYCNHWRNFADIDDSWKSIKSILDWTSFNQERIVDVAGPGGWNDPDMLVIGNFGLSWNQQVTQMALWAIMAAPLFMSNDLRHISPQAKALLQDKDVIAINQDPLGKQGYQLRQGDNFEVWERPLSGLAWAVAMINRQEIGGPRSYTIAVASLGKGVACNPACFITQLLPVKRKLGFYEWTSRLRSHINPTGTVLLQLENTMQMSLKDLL
Hits are given with their value; [ ] = remark or other dose. The call rests on the fitted dose curve; in most records, active means well fitted curve in the direction sought with a large enough effect; inconclusive means small, poorly fitted or top-dose-only effect, or another doubt; inactive means no such curve, though single readings can be large; an effect the other way counts as inactive or inconclusive.

Cc1cc(O)c(NC(=O)c2ccco2)cc1C was read as GAA glycogen mod 11µM, GLA spleen mod inactive, aGlu spleen mod inactive, GAA inhib inactive, N370S GC inactive and GLA inh pH 4.5 inactive.
NNc1nc(Nc2ccc([N+](=O)[O-])cc2)nc(N2CCCCCC2)n1 was read as GAA glycogen mod inconclusive and N370S GC inactive.
Cc1ccc(N/C=C/C(=O)C(C)(C)C)c(O)c1 was read as GAA glycogen mod 40µM, GLA spleen mod inactive, aGlu spleen mod inactive, GAA inhib inactive, N370S GC inactive and GLA inh pH 4.5 inactive.
Screening Cc1ccc(C(=O)C(NC(=O)c2ccco2)Nc2sc3c(c2C(N)=O)CCCC3)cc1 (stereo not drawn) returned GAA glycogen mod 25µM, GLA spleen mod inactive, aGlu spleen mod inactive, GAA inhib inactive, N370S GC inactive and GLA inh pH 4.5 inactive.
For COc1cc(/C=N/NC(=O)c2nonc2C)ccc1O the results were GAA glycogen mod inconclusive, GLA spleen mod inactive, aGlu spleen mod inactive, GAA inhib inconclusive, N370S GC inactive and GLA inh pH 4.5 inactive.
Screening CCOC(=O)CNc1c(-c2ccc(O)cc2)nc2ccc(Cl)cn12 returned GAA glycogen mod 22µM, GLA spleen mod inactive, aGlu spleen mod inactive, GAA inhib inactive, N370S GC inconclusive and GLA inh pH 4.5 inactive.
For Cc1cc(=O)n(-c2ccc(O)cc2)[nH]1 the results were GAA glycogen mod 14µM, GLA spleen mod inactive, aGlu spleen mod inactive, GAA inhib inactive, N370S GC inactive and GLA inh pH 4.5 inactive.
For COc1ccc(-n2nnnc2SCC(=O)c2ccc(O)c(O)c2)cc1 the results were GAA glycogen mod 8.84µM, GLA spleen mod inactive, aGlu spleen mod inactive, GAA inhib inactive, N370S GC inactive and GLA inh pH 4.5 inactive.
For CCn1nc(C)cc1Nc1ccccc1 the results were GAA glycogen mod 14µM, GLA spleen mod inactive, aGlu spleen mod inactive, GAA inhib inactive, N370S GC inconclusive and GLA inh pH 4.5 inactive.
For Cc1cc(=O)oc2cc(OCC(=O)NC(Cc3c[nH]c4ccc(O)cc34)C(=O)O)c(Cl)cc12 (stereo not drawn) the results were GAA glycogen mod 7.9µM and N370S GC inactive.
For Cc1ccsc1/C=N/Nc1nc2ccccc2[nH]1 the results were GAA glycogen mod 6.3µM, GLA spleen mod inactive, aGlu spleen mod inactive, GAA inhib inactive, N370S GC inactive and GLA inh pH 4.5 inactive.
For C=C1CCN(C(CC(C)C)C(=O)NCc2ccc(Cl)cc2)S(=O)(=O)c2ccccc21 (stereo not drawn) the results were GLA spleen mod inactive, aGlu spleen mod inactive and N370S GC inactive.
For O=S(=O)(Nc1ccccc1O)c1ccc(Cl)nc1 the results were GAA glycogen mod 20µM, GLA spleen mod inactive, aGlu spleen mod inactive, N370S GC inactive and GLA inh pH 4.5 inactive.
Screening C=CCCCCCCCCCBr returned GLA spleen mod inactive, aGlu spleen mod inactive and N370S GC inactive.
Screening CCN1C(=O)c2ccccc2Sc2ccc(C(=O)NCCCN3CCOCC3)cc21 returned GAA glycogen mod inactive, GLA spleen mod inactive, aGlu spleen mod inactive, GAA inhib inactive, N370S GC inactive and GLA inh pH 4.5 inactive[21.1 µM].
Screening CC(=O)Nc1ccc(N/C=C/C(=O)C(C)(C)C)cc1 returned GAA glycogen mod inactive, GLA spleen mod inactive, aGlu spleen mod inactive, GAA inhib inactive, N370S GC inactive and GLA inh pH 4.5 inactive.
Screening COc1ccc2c(c1)c(C(=O)N/N=C/c1ccc(Br)cc1)c(C)n2C returned GAA glycogen mod inactive, GLA spleen mod inactive, aGlu spleen mod inactive, N370S GC inactive and GLA inh pH 4.5 inactive.
For COc1ccc2nc(NNC(=O)COc3ccccc3)sc2c1 the results were GAA glycogen mod 5.01µM, GLA spleen mod inactive, aGlu spleen mod inactive, GAA inhib inactive, N370S GC inactive and GLA inh pH 4.5 inactive.
`Cc1ccc(/C=N/c2sc3c(c2C#N)CCC3)s1` gave GAA glycogen mod 28µM, GLA spleen mod inactive, aGlu spleen mod inactive, GAA inhib inactive, N370S GC inactive and GLA inh pH 4.5 inactive.
CN1CCc2cccc3c2[C@H]1Cc1ccc(O)c(O)c1-3 was read as GAA glycogen mod 7.94µM, GLA spleen mod inactive, aGlu spleen mod inactive, GAA inhib inactive[15.4 µM], N370S GC inactive and GLA inh pH 4.5 inactive.
For CCOC(=O)C(=O)c1c(-c2ccc(C)cc2)nc2ccccn12 the results were GAA glycogen mod inactive, GLA spleen mod inactive, aGlu spleen mod inactive, GAA inhib inactive, N370S GC inactive and GLA inh pH 4.5 inactive.
Screening COc1cc(CNc2ccc3[nH]c(=O)[nH]c3c2)cc(Br)c1OCC(=O)NC(C)(C)C returned GAA glycogen mod 14µM, GLA spleen mod inactive, aGlu spleen mod inactive, GAA inhib inactive and GLA inh pH 4.5 inactive.
Screening Cc1noc(C)c1-c1ccc2ncnc(NCc3cccc(Cl)c3)c2c1 returned GLA spleen mod inactive, aGlu spleen mod inactive and N370S GC inactive.
Screening COc1ccc(C2c3sc(=O)[nH]c3SCC2C(N)=O)cc1 (stereo not drawn) returned GAA glycogen mod inconclusive, GLA spleen mod inactive, aGlu spleen mod inactive, N370S GC inactive and GLA inh pH 4.5 inactive.
For Cc1cc(SCC(=O)N/N=C/c2ccc(O)c(O)c2)c(C)cc1Br the results were GAA glycogen mod 17.8µM, GLA spleen mod inactive, aGlu spleen mod inactive, GAA inhib inactive, N370S GC inactive and GLA inh pH 4.5 inactive.
Cc1ccccc1-c1nc(NCc2cccs2)c2ccccc2n1 was read as GLA spleen mod inactive, aGlu spleen mod inactive and N370S GC 7.1µM.
For CCc1cc(C(c2ccccn2)N2CCN(C)CC2)c(NC(=O)c2ccccc2)s1 (stereo not drawn) the results were GAA glycogen mod inactive, GLA spleen mod inactive, aGlu spleen mod inactive, GAA inhib inactive, N370S GC 14µM and GLA inh pH 4.5 inactive.
Screening Fc1ccc(/C=N/Nc2nccnc2Cl)cc1 returned GAA glycogen mod inactive and N370S GC inactive.
For CC(=O)Nc1ccc(SCC(c2ccccc2)N2CCN(C)CCC2=O)cc1 (stereo not drawn) the results were GLA spleen mod inactive, aGlu spleen mod inactive and N370S GC inactive.
Screening O=C(O)c1cccc(N/N=C/c2cccc3ccccc23)c1 returned GAA glycogen mod 32µM and N370S GC inactive.
Screening Oc1c(Cl)cc(Cl)c2c1NCCC2 returned GAA glycogen mod 14µM, GLA spleen mod inactive, aGlu spleen mod inactive, GAA inhib inactive, N370S GC inactive and GLA inh pH 4.5 inactive.
CCN(C(=O)c1cc2c(s1)-c1c(C)cccc1OC2)c1cc(C)ccc1C was read as GAA glycogen mod inactive.

Screening data as filed in PubChem.
